This note sets out measurements from PubChem BioAssay (EPA / NIEHS).

As usually defined, the AC50 is the midpoint of the concentration-response curve, whichever way the signal moves.

Assay [1] has as its target Transcription factor E2F1 (Homo sapiens) (UniProt Q01094). In words: ATG_E2F_CIS: Attagene CIS-FACTORIAL HepG2 Assay for human E2F Transcription Factor 1 (AID 2282935). The settings on record: HepG2 Attagene cis-reporter, E2F reporter RNA transcripts; actives raise or lower the signal. Put shortly:
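HepG2 cells transiently transfected with multiplexed cis-element reporter units, dosed for 24 h. Reporter mRNA measured by RT-PCR, 6-FAM primer-extension labeling, HpaI digestion and capillary electrophoresis; bidirectional fit versus DMSO baseline.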

A short description of assay [2]: ATG_E_Box_CIS: Attagene CIS-FACTORIAL HepG2 Assay for human Enhancer Box (E-box) (AID 2282936). The conditions noted are these: HepG2 E-box cis-reporter transcription, actives raise or lower the signal. Put shortly:
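HepG2 cells transiently transfected with multiplexed cis-element reporter units sensing endogenous transcription factor activity; 24 h compound exposure. Reporter mRNA measured by RT-PCR, 6-FAM primer extension, HpaI digestion and capillary electrophoresis; bidirectional fit versus DMSO.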

A short description of assay [3]: ATG_M_61_CIS: Attagene CIS-FACTORIAL HepG2 Assay for M61 Transcription Factor (Internal Marker) (AID 2282937). The conditions noted are these: HepG2 Attagene CIS-FACTORIAL M61 internal marker reporter; actives raise or lower the signal. Put shortly:
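Cells were transfected with reporter units under cis-regulatory promoters, treated with chemicals for 24 h, then lysed for RNA. Reporter transcripts were quantified by RT-PCR and capillary electrophoresis, and activity was fitted bidirectionally against DMSO.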

Assay [4] can be described thus: ATG_EGR_CIS: Attagene CIS-FACTORIAL HepG2 Assay for human Early Growth Response 1 (EGR1) (AID 2282938). The conditions noted are these: HepG2 Attagene CIS-FACTORIAL EGR reporter mRNA; actives raise or lower the signal. Summed up:
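Endogenous TF activity in HepG2 liver cells was gauged through cis-promoter reporter constructs transiently transfected. After 24 h dosing, reporter mRNA was quantified by RT-PCR and capillary electrophoresis, and curves fitted in both directions versus DMSO.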

The nature of assay [5]: ATG_M_19_CIS: Attagene CIS-FACTORIAL HepG2 Assay for M19 Transcription Factor (Internal Marker) (AID 2282939). The conditions noted are these: HepG2 Attagene CIS-FACTORIAL M19 internal marker reporter; actives raise or lower the signal. Summed up: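 Transfect HepG2 with MRTU reporter library → dose chemical, 24 h → isolate total RNA, reverse-transcribe with oligo(dT) → PCR, 6-FAM label, HpaI cut (2 h, 37 C) → capillary electrophoresis. Bidirectional fit vs DMSO.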

Assay [6] is described as follows: ATG_Ets_CIS: Attagene CIS-FACTORIAL HepG2 Assay for human Erythroblast Transformation Specific (ETS) (AID 2282941). The settings on record: HepG2 ETS cis-reporter transcription, actives raise or lower the signal. Put shortly: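 Steps: transfect HepG2 with multiple reporter units; treat compound 24 h; isolate RNA, DNase-treat, reverse-transcribe; PCR-amplify, label with 6-FAM, digest with HpaI; separate by capillary electrophoresis. Activity fitted both directions versus DMSO.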

Assay [7] has as its target Hepatocyte nuclear factor 3-beta (Homo sapiens) (UniProt Q9Y261). In words: ATG_FoxA2_CIS: Attagene CIS-FACTORIAL HepG2 Assay for human Forkhead box A2 (FOXA2) (AID 2282942). The settings on record: HepG2 cis-reporter transcription factor activity, 24 h; actives raise or lower the signal. Put shortly: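 Endogenous transcription factor activity was read in HepG2 cells carrying transiently transfected cis-promoter reporter units. After 24 h dosing, reporter mRNA was quantified by RT-PCR and capillary electrophoresis, and values fitted bidirectionally versus DMSO.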

Assay [8] is described as follows: ATG_FoxO_CIS: Attagene CIS-FACTORIAL HepG2 Assay for human Forkhead box O (FoxO) (AID 2282943). The settings on record: HepG2 Attagene cis-reporter, FoxO element, mRNA; actives raise or lower the signal. Summed up: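 24 h chemical exposure, HepG2 with transient cis-MRTU transfection. RNA extraction, oligo(dT) RT, reporter-specific PCR, primer-extension labelling, HpaI digestion, CE fragment analysis; bidirectional fit, DMSO baseline.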

A short description of assay [9]: ATG_GATA_CIS: Attagene CIS-FACTORIAL HepG2 Assay for human GATA Binding Protein (AID 2282944). The settings on record: HepG2 GATA cis-element reporter, Attagene multiplex mRNA; actives raise or lower the signal. Summed up:
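Transient MRTU transfection, HepG2, 24 h compound exposure. Total RNA → oligo(dT) RT → PCR → 6-FAM primer extension → HpaI cut → CE. Bidirectional fit vs DMSO.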

The nature of assay [10]: ATG_ERE_CIS: Attagene CIS-FACTORIAL HepG2 Assay for Estrogen Response Element (ERE) (AID 2282940). The settings on record: HepG2 ERE cis-reporter, Attagene RNA transcript; actives raise or lower the signal. Summed up: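 Transient MRTU transfection of human HepG2; cis-element promoters; 24 h dosing; total RNA → RT (oligo dT) → PCR → 6-FAM primer extension → HpaI digest → CE fluorescence. Bidirectional fit, DMSO baseline.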

Some structures have more than one record in an assay (separate samples or runs), and their calls can disagree. Active and inactive are the calls of the source. How the source made its calls: active means hit-call score of the fitted dose curve at least 0.9, where 1 is the maximum; inactive means score below 0.9.

Sequence of Transcription factor E2F1 (Homo sapiens) (Q01094 whole entry, looked up): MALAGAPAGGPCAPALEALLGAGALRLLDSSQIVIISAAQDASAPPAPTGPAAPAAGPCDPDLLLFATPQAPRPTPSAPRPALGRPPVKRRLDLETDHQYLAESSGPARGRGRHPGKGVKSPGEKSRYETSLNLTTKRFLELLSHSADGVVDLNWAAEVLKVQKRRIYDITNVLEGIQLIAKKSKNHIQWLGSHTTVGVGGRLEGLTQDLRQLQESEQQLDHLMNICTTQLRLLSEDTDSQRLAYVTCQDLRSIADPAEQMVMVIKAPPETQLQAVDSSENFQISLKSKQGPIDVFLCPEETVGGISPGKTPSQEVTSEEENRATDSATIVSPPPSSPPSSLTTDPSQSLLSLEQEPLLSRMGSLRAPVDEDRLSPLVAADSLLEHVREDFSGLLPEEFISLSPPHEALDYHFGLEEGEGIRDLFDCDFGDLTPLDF
Sequence of Hepatocyte nuclear factor 3-beta (Homo sapiens) (Q9Y261 whole entry, looked up): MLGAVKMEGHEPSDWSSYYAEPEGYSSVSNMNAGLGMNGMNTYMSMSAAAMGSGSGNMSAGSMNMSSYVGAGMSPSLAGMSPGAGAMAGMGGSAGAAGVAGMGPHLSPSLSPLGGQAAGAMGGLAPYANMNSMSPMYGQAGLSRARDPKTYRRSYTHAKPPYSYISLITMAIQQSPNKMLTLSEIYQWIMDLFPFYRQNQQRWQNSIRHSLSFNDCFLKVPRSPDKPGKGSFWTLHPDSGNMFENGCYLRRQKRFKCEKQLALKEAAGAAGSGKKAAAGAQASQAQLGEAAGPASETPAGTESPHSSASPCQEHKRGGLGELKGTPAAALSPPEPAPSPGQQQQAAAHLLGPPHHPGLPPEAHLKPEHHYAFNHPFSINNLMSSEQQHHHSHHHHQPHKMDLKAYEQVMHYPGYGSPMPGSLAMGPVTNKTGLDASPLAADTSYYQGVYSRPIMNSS

Take `COC(=O)c1ccccc1S(=O)(=O)NC(=O)Nc1nc(C)nc(OC)n1`: the molecule was called inactive in [1], in [2], in assay [3], in assay [4], in assay [5] and in [6]. Besides, the result in [7], in [8] and in assay [9] was inactive. Besides, the concentration at half-maximal activity (AC50) in assay [8] is 75.5 µM (active).
With `CC1(C)C(C=C(Cl)Cl)C1C(=O)OC(C#N)c1ccc(F)c(Oc2ccccc2)c1` (centres undefined), the molecule was called inactive in [1], in assay [2], in assay [3], in assay [4], in assay [5] and in assay [10]. In addition, the molecule was called inactive in [6], in assay [7], in assay [8] and in [9].
`Cc1[nH]c(=O)n(C(C)(C)C)c(=O)c1Cl`: the molecule was classed as inactive in assay [1], in assay [2], in assay [3], in assay [4], in [5] and in [10]. Further, the result in [6], in [7], in [8] and in assay [9] was inactive.
As for `CC(C)OC(=O)Nc1cccc(Cl)c1`, the outcome in assay [1], in assay [2], in [3], in [5], in [10] and in assay [6] was inactive. Also, the molecule was classed as inactive in [7], in assay [8] and in [9]. Further, in [4], the half-maximal activity concentration (AC50) was 94.5 µM (active).
For the molecule `CC(C)(C)C(O)C(Oc1ccc(Cl)cc1)n1cncn1` (centres undefined), the molecule was called inactive in assay [1], in assay [2], in assay [3], in assay [4], in assay [5] and in assay [6]. Further, the molecule was classed as inactive in assay [7], in assay [8] and in assay [9]. In [7], the AC50 was 16.9 µM (active).
On to `COP(=O)(OC)OC=C(Cl)Cl`, for which the molecule was classed as inactive in assay [1], in [2], in assay [3], in [10], in assay [6] and in [7]. The call in [8] and in assay [9] was inactive. Moreover, in assay [4], the AC50 is 14.4 µM (active).
In the case of `CC[C@H](C)[C@H]1O[C@]2(C=C[C@@H]1C)C[C@@H]1C[C@@H](C/C=C(\C)[C@@H](O[C@H]3C[C@H](OC)[C@@H](O[C@H]4C[C@H](OC)[C@@H](O)[C@H](C)O4)[C@H](C)O3)[C@@H](C)/C=C/C=C3\CO[C@@H]4[C@H](O)C(C)=C[C@@H](C(=O)O1)[C@]34O)O2` (tested in a mixture with another compound), the call in assay [1], in [2], in assay [3], in assay [4], in assay [10] and in [6] was inactive. Further, the outcome in assay [7], in assay [8] and in assay [9] was inactive.
Consider `COP(=S)(OC)Oc1ccc(SC)c(C)c1`, for which the result in assay [1], in assay [2], in assay [3], in assay [4], in [5] and in assay [6] was inactive. In addition, the molecule was classed as inactive in [7], in [8] and in assay [9]. Moreover, in assay [10], the AC50 is 17.7 µM (active).
With `CNC(=O)Oc1ccccc1OC(C)C`, the result in [1], in assay [2], in [3], in assay [4], in assay [5] and in assay [10] was inactive. Besides, the result in assay [6], in assay [7], in assay [8] and in [9] was inactive.
With `CNC(=O)CSP(=S)(OC)OC`, the call in assay [1], in [2], in assay [3], in [4], in assay [10] and in assay [6] was inactive. The molecule was classed as inactive in assay [7], in [8] and in [9].
Take `O=C1c2ccccc2C(=O)N1SC(Cl)(Cl)Cl`: the result in assay [1], in assay [2], in assay [3], in [4], in [10] and in assay [6] was inactive. Moreover, the molecule was classed as inactive in [7], in assay [8] and in assay [9].
With `O=C(Nc1ccccc1)Nc1cnns1`, the outcome in assay [1], in assay [2], in assay [3], in [10], in assay [6] and in [7] was inactive. Besides, the molecule was classed as inactive in [8] and in assay [9]. Also, the AC50 in [4] was 90.3 µM (active).
With `N#Cc1c(Cl)c(Cl)c(Cl)c(C#N)c1Cl`, the molecule was classed as inactive in [1], in [2], in assay [3], in [4], in [10] and in [6]. Also, the result in assay [7], in assay [8] and in assay [9] was inactive.
